hgDAF12 agonist: hgDAF-12 agonism, primary luciferase screen; HEK293 GAL4-hgDAF12 UAS-luciferase reporter, agonist luminescence; normalized to butyrate control; activation, % at 6.8 µM; 370,000 compounds, 1.8% hits;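 active = activation above a cutoff set at the mean of all screened compounds plus 3 SD, cut at about 10% in these data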;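 note: 0% = DMSO wells and 100% = sodium butyrate wells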
hcDAF-12 act: activates DAF-12 receptor from parasite H. contortus; HEK293 hcDAF-12 lit1-tk-luc reporter, luminescence; 0% DMSO, 100% Δ7-dafachronic acid; activation, % at 6.8 µM; 370,000 compounds, 1.4% hits; AID 652067;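 active = activation above the mean of all tested compounds plus 3 SD, cut at about 5.5% in these data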;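 note: 100% = response to 3 µM Δ7-dafachronic acid high control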
AHR activator: human AHR activation | AHR-responsive luciferase reporter cells, luminescence | AID 2796 | activation, % at 5 µM | P35869 | 320,000 compounds, 2.5% hits; in the data active = activation above about 47%;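 note: 0% = vehicle wells and 100% = reference agonist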
Target sequence (P35869 whole entry, looked up): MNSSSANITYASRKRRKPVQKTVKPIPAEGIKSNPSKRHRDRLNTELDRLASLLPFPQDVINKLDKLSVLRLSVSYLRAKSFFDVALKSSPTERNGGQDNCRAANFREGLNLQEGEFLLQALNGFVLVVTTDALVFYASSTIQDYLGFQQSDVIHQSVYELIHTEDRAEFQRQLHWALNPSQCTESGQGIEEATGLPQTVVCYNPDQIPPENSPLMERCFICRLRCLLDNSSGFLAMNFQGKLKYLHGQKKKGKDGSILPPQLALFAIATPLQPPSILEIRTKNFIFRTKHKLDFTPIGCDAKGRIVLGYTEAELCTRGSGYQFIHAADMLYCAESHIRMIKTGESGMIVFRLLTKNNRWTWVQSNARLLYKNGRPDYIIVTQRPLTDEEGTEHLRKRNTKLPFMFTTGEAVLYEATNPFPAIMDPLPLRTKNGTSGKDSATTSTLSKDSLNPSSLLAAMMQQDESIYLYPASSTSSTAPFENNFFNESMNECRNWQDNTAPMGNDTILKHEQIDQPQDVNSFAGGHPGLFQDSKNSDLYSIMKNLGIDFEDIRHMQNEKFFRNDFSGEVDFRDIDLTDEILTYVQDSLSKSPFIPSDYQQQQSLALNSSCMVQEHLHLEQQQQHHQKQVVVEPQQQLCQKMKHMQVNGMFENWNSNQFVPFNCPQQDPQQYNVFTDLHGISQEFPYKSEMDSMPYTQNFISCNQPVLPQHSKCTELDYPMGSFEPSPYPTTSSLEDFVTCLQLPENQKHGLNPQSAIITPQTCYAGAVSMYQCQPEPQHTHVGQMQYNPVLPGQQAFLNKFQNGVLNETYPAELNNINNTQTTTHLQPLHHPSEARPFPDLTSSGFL
DAX1 inh-1: DAX1 (NR0B1) inhibition, primary screen | HEK293T StAR-luciferase reporter, SF-1/DAX-1 repression relief | inhibition, % at 6.8 µM | 370,000 compounds, 1.1% hits | AID 652010;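 active = inhibition above the mean over all tested compounds plus 3 SD, cut at about 3.6% in these data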;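 note: 0% = DAX-1 cells with DMSO and 100% = cells lacking DAX-1 with DMSO; higher inhibition means more luminescence from relief of DAX-1 repression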
ssDAF12 agonist: activates DAF-12 receptor from parasite S. stercoralis; activation, % at 6.8 µM; 370,000 compounds, 1% hits; HEK293 ssDAF-12/GRIP1 lit1-tk-luc reporter, luminescence; % of 3 µM dafachronic acid response;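 active = activation above the mean over all tested compounds plus 3 SD, cut at about 0.9% in these data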;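 note: 0% = DMSO-only wells and 100% = 3 µM delta7-dafachronic acid wells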
DAX1 inh-2: inhibits human nuclear receptor DAX1; HEK293 Gal4-DAX1 luciferase reporter, luminescence; 340,000 compounds, 0.99% hits; inhibition, % at 6.75 µM; P51843;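 active = inhibition above the mean over all tested compounds plus 3 SD, cut at about 4.2% in these data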;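 note: 0% = DAX1-transfected cells with DMSO and 100% = empty-vector control cells with DMSO; inhibition shows as a rise in luminescence from relieved DAX1 repression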
The depositor's hits bear a star; x = no result shown. A selection: hits, their analogues and other compounds. The true share with any hit is near 5.7%.

SMILES | hgDAF12 agonist | hcDAF-12 act | AHR activator | DAX1 inh-1 | ssDAF12 agonist | DAX1 inh-2
O=c1oc2ccccc2c(Nc2ccccc2O)c1[N+](=O)[O-] | 0 | 1 | 11 | 0 | -1 | 0
N#Cc1cnc2nc(SCc3ccccc3)nn2c1 | 9 | 5 | 9 | 3 | 0 | 2
NC(=O)CC(NC(=O)Cc1cccc2ccccc12)c1ccc(N2CCC(N3CCCC3)CC2)c([N+](=O)[O-])c1 (configuration not stated) | 3 | -1 | -3 | 0 | -1 | 0
O=C(N/N=C/c1ccc(Cl)cc1)Nc1ccccc1 | 9 | 1 | 67* | 1 | -1 | 2
C=CCC(=O)NC1CCCc2c1cnn2-c1cc(F)cc(F)c1 (configuration not stated) | 3 | -1 | 0 | 0 | -1 | 0
Nc1ccc2nc(C(F)(F)F)[nH]c2c1 | 3 | 2 | 14 | 0 | -1 | 2
COc1ccc(-c2ccc3nncn3c2)cn1 | -3 | 0 | x | 1 | -1 | x
Cc1ccc2nc(NC(=S)NC(=O)c3ccco3)sc2c1 | 12* | 3 | 9 | 1 | 0 | 5.2*
CC1CN(C(=O)Nc2ccc3c(c2)OCO3)CC(C)O1 (configuration not stated) | 5 | -1 | 52* | 1 | -1 | 3
CCc1cc(C(=O)Cc2nc3ccccc3s2)c(O)cc1OCC(=O)O | 0 | 4 | 11 | 1 | 0.9* | 0
CSc1nc(N)nc2c1ncn2CC(=O)NCc1ccccc1 | -2 | 0 | 0 | -1 | 0.9* | -1
Cc1nc(NCCc2ccccc2F)c(C#N)c(C)c1[N+](=O)[O-] | 0 | 1 | 52* | -1 | -1 | 0
Cc1ccccc1OCC(=O)NCC(c1ccco1)N1CCCCC1 (configuration not stated) | -4 | 0 | -3 | -1 | -1 | 0
O=C(Cc1ccccc1)Nc1ccc(SC(F)F)cc1 | 6 | 2 | 2 | 1 | -1 | 4.3*
COc1ccccc1Nc1nc(-c2sc(NC(=O)c3ccco3)nc2C)cs1 | 0 | -2 | 79* | -1 | -2 | -1
Cc1ncc(CO)c(/C=N/NC(=S)Nc2ccc(F)cc2)c1O | 0 | 1 | 18 | 0 | 0 | 1
Cc1cc(C(=O)N(C)C2CCCCC2)no1 | 1 | -1 | 2 | 1 | -1 | 1
Cc1ccc(S(=O)(=O)N(C)CC(=O)NCC(=O)Nc2ccc(F)c(F)c2F)cc1 | -1 | 0 | 1 | -1 | -1 | 4.7*
O=C(CNS(=O)(=O)c1ccccc1)N1CCN(Cc2ccccc2)CC1 | 1 | 0 | -4 | 0 | -1 | 0
COc1ccc(CCNC(=O)C2CC(=O)N(C3CCCCC3)C2)cc1OC (configuration not stated) | -2 | -1 | 2 | -1 | -1 | 1
O=Nc1ccc(NO)c2ccccc12 | -1 | 3 | x | -3 | 1.2* | -1
CSCCC(NC(=O)COc1cccc2ccccc12)C(=O)O (configuration not stated) | -3 | -1 | 3 | -1 | 1.0* | 1
COc1ccc(CCNC(=O)CN(Cc2ccc(Cl)cc2)S(C)(=O)=O)cc1 | 0 | -1 | x | -1 | -2 | -1
Cc1nc(C)c2c(=O)cc(-c3ccccc3)[nH]c2n1 | 7 | -2 | 1 | -2 | -1 | -2
O=C(/C=C(\Nc1cccc(C(F)(F)F)c1)c1ccccc1)c1ccccc1 | 2 | -1 | x | 1 | -1 | x
SMILES | hgDAF12 agonist | hcDAF-12 act | AHR activator | DAX1 inh-1 | ssDAF12 agonist | DAX1 inh-2
CNc1nnc(-c2ccc(N(C)C)cc2)s1 | 11* | 4 | -6 | 5.8* | 0 | -2
COc1ccc(/C=N/NC(=O)c2nc(-c3ccccc3)cc(-c3ccccc3)n2)cc1O | 0 | -4 | 52* | -2 | -1 | -2
O=C(Nc1ccccc1)N(O)c1ccc(Cl)cc1 | 5 | 4 | 60* | 0 | 1.6* | 1
CCCc1cc(C(=O)N/N=C/c2ccc(CC)s2)c2ccccc2n1 | 7 | -2 | 41 | -2 | -1 | -3
O=C(Nc1ccccn1)c1ccc2c(c1)OCCO2 | 13* | 3 | -4 | 4.2* | 0 | 2
O=C(NCC1CCN(C(=O)C(=O)c2cccs2)CC1)c1ccc2c(c1)OCO2 | 1 | 0 | x | 0 | -1 | x
COc1ccc(-c2nc(-c3cccs3)c(-c3cccs3)[nH]2)cc1O | -2 | -1 | 48* | -2 | -1 | -2
CCOC(=O)c1c(C)[nH]c(C(=O)OCc2ccccc2F)c1C | 13* | 6.3* | 13 | 3 | 0 | 5.5*
COC(=O)[C@]12C[C@H](CC(=O)NCc3ccc(OC)c(OC)c3)C(=O)N(Cc3ccccc3)C1=C[C@H](C1CCCC1)O[C@@H]2C | 0 | -1 | x | 0 | 0 | x
CCCN(CCC)CCCNC(=O)c1cc2c(=O)n(C)c3ccccc3c2n1C | 0 | 2 | 6 | 5.0* | 0 | 7.8*
COC(=O)c1c(NC(C)=O)sc(C(=O)Nc2ccccc2F)c1C | 13* | 1 | 2 | 3 | -1 | 0
O=C(COc1ccc(Br)cc1Br)NC(=S)Nc1cccc(CO)c1 | 10 | 2 | 2 | 1 | -1 | 0
Cc1cccc2c1[nH]c1nc(N/N=C\c3ccco3)nnc12 | -2 | 1 | 79* | 0 | -1 | x
COc1ccc(OC)c(-c2csc(NC(=O)COC(=O)C3CCC3)n2)c1 | -1 | -2 | -2 | 0 | -1 | 0
CCOC(=O)[C@]12CCC=C1N(Cc1ccccc1)C(=O)[C@H](CC(=O)N1CCOCC1)C2 | 2 | 2 | x | 4.3* | -1 | x
C=CCC1(CC=C)CCCN1C(=O)C1CCC(=O)N(CCc2ccc(OC)cc2)C1 (configuration not stated) | 13* | 4 | 4 | 2 | -1 | 2
CCN(CC)c1ccc(/C=N/Nc2nc3ccccc3[nH]2)c(O)c1 | -4 | -1 | 51* | -2 | -1 | -4
Cc1cc2nc(-c3cccc(Cl)c3)c(CC3CCCCC3)n2c(C)c1Br | 3 | 3 | x | 2 | 0 | x
O=C(NC1CCCC1)C(c1ccco1)N1CCN(c2c(Cl)cncc2Cl)CC1 (configuration not stated) | 2 | -2 | x | -2 | 0 | x
Cc1ccc2[nH]c(-c3cccc(F)c3)cc(=O)c2c1 | 2 | 5 | 50* | 2 | 1 | 2
O=C(CSc1nc2ccccc2c(=O)n1-c1ccccc1)N/N=C/C=C/c1ccccc1[N+](=O)[O-] | 2 | 1 | -5 | 1 | -1 | -1
COc1ccccc1NC(=O)NNC(=O)c1ccncc1 | 0 | 4 | x | 3.8* | -1 | -2
O=C(Nc1ccncc1)c1cccc(F)c1 | -1 | -1 | 9 | -1 | -1 | -1
CN1N=C(/C=C/c2ccccc2)CCC1=O | 3 | 1 | 0 | 2 | -1 | 1

Screens: PubChem BioAssay, The Scripps Research Institute Molecular Screening Center
